Screens deposited in PubChem BioAssay by The Scripps Research Institute Molecular Screening Center.
Hits are enriched below; roughly 2.6% of the tested compounds scored in any of these assays.
KLF5 inh – suppresses KLF5 promoter-driven expression | DLD-1 KLF5 promoter-luciferase reporter, luminescence | inhibition, % at 5 µM | hit rate 0.23% among 290,000 | AID 1700;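 active = inhibition above a per-plate limit of that plate's mean compound inhibition plus 3 SD, cut at about 60% in these data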;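 also: higher means less KLF5 promoter-driven luciferase light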
IEC-6 tox – IEC-6 cytotoxicity, counter-screen for KLF5 inhibitors; luminescence viability; inhibition, % at 5 µM; hit rate 0.78% among 290,000; AID 1825
Ba/F3 V617F tox – reduce viability of Ba/F3 cells dependent on JAK2V617F | Ba/F3 EpoR-JAK2V617F viability, ATP luminescence | inhibition, % at 5.6 µM | hit rate 1.1% among 220,000 | AID 1446;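 active = inhibition above the campaign mean plus 3 SD over all tested compounds, cut at about 24% in these data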;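 also: cytokine-independent growth of Ba/F3 cells driven by EpoR plus mutant JAK2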
GPR7 antag – antagonists of human GPR7 (neuropeptides B/W receptor 1) | P48145 | inhibition, % at 4.4 µM | hit rate 1.1% among 290,000 | GPR7-expressing cells, fluorescence antagonist assay | AID 1861; in the data active = inhibition above about 16%, passing the limit was not always enough;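 also: cells stimulated with the agonist NPW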
Target sequence (P48145 whole entry, looked up): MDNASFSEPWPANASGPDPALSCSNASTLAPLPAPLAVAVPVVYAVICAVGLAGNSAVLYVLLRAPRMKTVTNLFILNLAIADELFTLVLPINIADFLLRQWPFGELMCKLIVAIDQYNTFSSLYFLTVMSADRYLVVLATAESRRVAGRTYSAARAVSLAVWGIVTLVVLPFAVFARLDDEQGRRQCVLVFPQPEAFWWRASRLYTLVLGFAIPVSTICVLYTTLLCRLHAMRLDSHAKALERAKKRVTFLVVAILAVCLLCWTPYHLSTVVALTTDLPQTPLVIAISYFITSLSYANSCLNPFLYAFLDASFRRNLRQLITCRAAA
BaF3 tox – counter-screen for JAK2V617F inhibitors: parental Ba/F3 viability inhibitors; CellTiter-Glo ATP luminescence; inhibition, % at 5.6 µM; hit rate 1.1% among 220,000; AID 1486;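 active = inhibition above a per-campaign cutoff, the mean inhibition of all tested compounds plus 3 SD, cut at about 27% in these data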
FID counter – displaces DNA intercalator in HCV helicase counter-screen; DNA fluorescent intercalator displacement, fluorescence; inhibition, % at 7.9 µM; hit rate 0.17% among 290,000; in the data active = inhibition above about 37%;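 also: higher means more ethidium bromide displaced from hairpin DNA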
GPR7 antag conf – human GPR7 antagonism, confirmation assay; GPR7-expressing cells, calcium fluorescence antagonist mode; AID 1952; inhibition, % at 4.4 µM; shares compounds with GPR7 antag; hit rate 52% among 2,400; in the data active = inhibition above about 24%;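 also: stimulated with the GPR7 agonist NPW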
MCHR1 antag – MCHR1 (human) antagonism in GPR7 counter-screen | shares compounds with GPR7 antag | MCHR1-expressing cells, fluorescence antagonist assay | inhibition, % at 4.4 µM | hit rate 62% among 2,400
Numbers stand for hits; n = inactive; x = not tested or not shown. Rule as the data show it, unless noted: active = inhibition above about 22%; inactive = the rest.

SMILES | KLF5 inh | IEC-6 tox | Ba/F3 V617F tox | GPR7 antag | BaF3 tox | FID counter | GPR7 antag conf | MCHR1 antag
O=C(CCn1nc(-c2ccc(Cl)cc2)c2ccccc2c1=O)Nc1cccnc1 | n | n | n | 21 | n | n | n | n
CN(C(=O)c1cc2ccccc2cc1O)C1CCCCC1 | n | n | x | n | x | n | x | x
O=C(NNC(=O)c1ccc[nH]1)Nc1cc(Cl)cc(Cl)c1 | n | n | n | n | n | n | x | x
O=C(NC1CCCCC1)C(c1ccncc1)N(Cc1ccc2c(c1)OCO2)C(=O)c1cnsn1 (configuration not stated) | n | n | n | 26 | n | n | 30 | n
CCOC(=O)c1ccc(NC(=O)c2ccc3c(c2)C(=O)N(Cc2cccnc2)C3=O)cc1 | n | n | x | 32 | x | n | 30 | 62
CN1/C(=C\C(=O)COC(=O)C2COc3ccccc3O2)C(C)(C)c2ccccc21 (configuration not stated) | n | n | n | n | n | n | x | x
CC(C)n1cc(CN2CCCC(C(=O)Nc3cccc(-c4cc5ccccc5[nH]4)c3)C2)cn1 (configuration not stated) | n | n | x | 27 | x | n | 42 | 56
CCc1ccccc1NC(=O)CSc1nc2ccccc2nc1N1CCOCC1 | n | n | x | 26 | x | n | 34 | 31
COc1cc(C)nc(N(C)S(=O)(=O)c2ccccc2Cl)n1 | n | n | n | n | n | n | x | x
O=C(Nc1ncc([N+](=O)[O-])s1)c1ccco1 | n | n | x | n | x | n | x | x
CCCN(CC(=O)Nc1ccccc1C)C(=O)c1ccc(S(=O)(=O)N2CCCCCC2)cc1 | n | n | x | n | x | n | x | x
Clc1ccccc1Nc1ncnc2c1nnn2Cc1ccccc1 | n | n | n | 34 | n | n | n | n
COc1ccc(CC(CN)c2ccccc2)cc1 (configuration not stated) | n | n | x | n | x | n | x | x
O=C(NCCc1csc(-c2cccnc2)n1)c1ccccc1Br | n | n | n | n | n | n | x | x
CCOc1ccc(NS(=O)(=O)c2ccc(C(=O)NCC3(N4CCCCC4)CCCCC3)cc2)cc1 | n | n | x | 58.2 | x | n | n | 34.2
CCc1ccc(NC(=O)C2CCCN(S(=O)(=O)c3cccnc3)C2)cc1 (configuration not stated) | n | n | x | n | x | n | x | x
CC(C)(CO)NCc1cccc(OCc2ccc(Cl)cc2)c1 | n | n | n | n | n | n | x | x
NC(N)=NS(=O)(=O)c1ccc(NC(=S)NC(=O)Cc2ccc(Cl)cc2)cc1 | n | n | x | x | x | n | x | n
O=C(c1ccc(S(=O)(=O)Nc2ccccc2)cc1)N1CCCC(C(F)(F)F)C1 (configuration not stated) | n | n | x | 47.8 | x | n | 61.1 | 36.2
CCOC(=O)c1ccc2c(c1)nc(-c1ccccn1)n2CC | n | n | x | n | x | n | x | x
CCOC(=O)c1c(C)[nH]c(C(=O)N/N=C\c2ccccc2O)c1C | n | n | n | n | n | n | x | x
CC1CCN(c2nc(CN3CCCCC3)nc3scc(-c4ccccc4)c23)CC1 | n | n | n | 23 | n | n | 32 | 32
O/N=C(/c1ccc(Cl)cc1)C1CC1c1ccccc1 (configuration not stated) | n | n | x | 34 | x | n | n | n
CC1CN(C(=O)C(Sc2ccccc2)c2ccccc2)CC(C)O1 (configuration not stated) | n | n | n | n | n | n | x | x
COc1cccc(NC(=O)Nc2nc(SC(C)(C)C)ns2)c1 | n | n | x | 29 | x | n | 60 | 72
SMILES | KLF5 inh | IEC-6 tox | Ba/F3 V617F tox | GPR7 antag | BaF3 tox | FID counter | GPR7 antag conf | MCHR1 antag
Cc1ccc(CCNC(=O)C2CC(=O)N(C3CCCCC3)C2)cc1 (configuration not stated) | n | n | x | 28 | x | n | n | n
Cc1nc2ccc([N+](=O)[O-])cc2c(=O)n1Cc1cccc(Br)c1 | n | n | x | 47 | x | n | 32 | 35
COc1ccccc1CNCC(O)(c1ccc(F)cc1)c1ccc(F)cc1 | n | n | x | 40 | x | n | 41 | 36
O=C(c1ccc2c(=O)n(CCc3ccccc3)c(=O)[nH]c2c1)N1CCN(c2ccc(F)cc2)CC1 | n | n | x | n | x | n | x | x
Cc1ccc(-c2cc(C(=O)Nc3cc(C)on3)c3ccccc3n2)cc1 | n | n | n | n | n | n | x | x
CCn1c(NC(=O)c2ccc(C)cc2)c2ccccc2nc1=O | n | n | n | 32 | n | n | n | n
Cc1ccc(Cl)cc1N1CCN(S(C)(=O)=O)CC1 | n | n | n | n | n | n | x | x
Cc1cccc(NC(=S)NC(=O)Cc2ccccc2)c1C | n | n | x | 24 | x | n | 34 | n
COc1ccc(C)cc1NC(=O)C1CCN(S(C)(=O)=O)CC1 | n | n | x | n | x | n | x | x
CCc1cccc(CC)c1NC(=O)Cn1c(-c2ccc(F)cc2)noc1=O | n | n | n | 27.5 | n | n | n | n
CCCCCCCOC(=O)C[N+](C)(C)CCOC1CC2CCC1(C)C2(C)C (configuration not stated) | n | n | 101 | 28 | 85 | n | 67 | 87
Cc1cccc2nc(CSc3nc4ccc([N+](=O)[O-])cc4[nH]3)c(Br)n12 | n | n | n | n | n | n | x | x
CCc1ccc(NC(=O)C2(c3ccccc3)CC2(Cl)Cl)cc1 (configuration not stated) | n | n | n | 29 | n | n | 65 | 76
CCN1C(=NCc2cccc(Cl)c2)N[C@@H](c2cccc(F)c2)C(C(=O)OC)=C1C | n | n | x | 33 | x | n | 58 | 30
COc1ccc(CCNC(=O)C2CCN(S(=O)(=O)c3c(C)noc3C)CC2)cc1OC | n | n | n | 29 | n | n | n | n
O=S(=O)(Nc1cccc(-c2cn3c(n2)SCC3)c1)c1ccc(F)cc1F | n | n | x | 25 | x | n | n | n
Cc1ccccc1Cn1c(C(=O)OC(C)C)cc2c1ccn2C | n | n | n | n | n | n | x | x
CC1CCc2c(nc3sc4c(c3c2N)CCCC4)C1 (configuration not stated) | n | n | n | 22.5 | n | n | n | n
CC1C/C(=C/c2cccn2C)C(=O)/C(=C/c2cccn2C)C1 (configuration not stated) | n | n | n | n | n | n | x | x
COc1cccc(-c2nnc(SCc3cccnc3)o2)c1 | n | n | n | n | n | n | x | x
CCn1nnnc1SCC(=O)Nc1nc2ccccc2s1 | n | n | n | n | n | n | x | x
COc1ccccc1CNC(=S)NCc1ccc(Cl)cc1 | n | n | x | n | x | n | x | x
O=C(NN(C(=O)c1ccccc1)c1ccccc1)c1ccccc1 | n | n | n | n | n | n | x | x
CCOc1cc(S(=O)(=O)NCc2cccs2)ccc1Cl | n | n | n | n | n | n | x | x
